Compound activity from PubChem BioAssay.
GDH-TPI inh: GDH-TPI coupling enzyme inhibitors, primary screen, artefact control for M. tuberculosis FBA inhibitor project, biochemical, absorbance, full deck. GDH-TPI coupled enzyme counterscreen, NADH absorbance. inhibition, % at 4.8 µM. 1.2% of 360,000 active. AID 588335, 2011; in the data active = inhibition above about 30%
FBA Mtb inh: Mtb FBA enzyme inhibitors, primary screen, biochemical, fluorescence, strain H37Rv; 2.3% of 360,000 active; inhibition, % at 1 µM; Fructose-bisphosphate aldolase (Mycobacterium tuberculosis (strain ATCC 25618 / H37Rv)), …; purified M. tuberculosis FBA, fluorescence read-out; AID 588726, 2011; in the data active = inhibition above about 27%
RecA splice inh: Mtb RecA intein splicing inhibitors, primary screen, biochemical, fluorescence, HTS; 0.75% of 290,000 active; inhibition, % (no concentration beside the values); cell-free RecA intein splicing; Protein RecA (Mycobacterium tuberculosis (strain ATCC 25618 / H37Rv)), P9WHJ3; in the data active = inhibition above about 30%
BJeLR viability: MLPCN primary cell-based screen for lethality selective to Ras in HRASV12 cells; BJeLR (HRASV12) viability, CellTiter-Glo ATP luminescence, 48 h; 0.17% of 300,000 active; inhibition, % (no concentration beside the values); in the data active = inhibition above about 50%
PrPC TRFRET: inhibitors of human cell surface prion protein PrPC, primary screen, cell-based, TR-FRET; TR-FRET read-out; inhibition, % at 13.8 µM; 0.43% of 370,000 active; in the data active = inhibition above about 24%
Of the large screens only hits and unclear results are named; the others gave an inactive call. Rows were chosen to be rich in hits. Some 4.2% of all compounds tested hit in one or more screens of this group.

Cc1nnsc1C(=O)N/N=C/c1ccc2ccccc2c1O	BJeLR viability 60.9
Cc1ccc2nc3c(cc(C(=O)NCCCn4ccnc4)n3C)c(=O)n2c1	FBA Mtb inh active
O=C(NCCc1ccccc1)OCc1cn(-c2cccc(C(F)(F)F)c2)nn1	none (no result: GDH-TPI inh, FBA Mtb inh, RecA splice inh, BJeLR viability)
CCN1CCCCC(NC(=O)c2ccccc2)C1=O (centres undefined)	none (no result: GDH-TPI inh, FBA Mtb inh, RecA splice inh, BJeLR viability)
O=C1CS/C(=N/N=C/c2cccs2)N1Cc1ccc(F)cc1	GDH-TPI inh 37
COc1ccc(OC)c(C2C(C(C)=O)=C(O)C(=O)N2c2ccc(F)cc2)c1 (centres undefined)	GDH-TPI inh 37
Cc1cccc(NC(=S)N/N=C/c2cccc([N+](=O)[O-])c2)c1	GDH-TPI inh 32.9 (no result: PrPC TRFRET)
Cc1onc(-c2ccccc2Cl)c1C(=O)Nc1cccc(-c2cn3cccnc3n2)c1	GDH-TPI inh 30.9, FBA Mtb inh 128.5 (no result: RecA splice inh, BJeLR viability, PrPC TRFRET)
Cc1ccc(OCCn2cnc3cc([N+](=O)[O-])ccc3c2=O)cc1	none
O=C(Nc1c(-c2ccc(C(F)(F)F)cc2)nc2ncccn12)C1CC1	none (no result: GDH-TPI inh, FBA Mtb inh, RecA splice inh, BJeLR viability)
O=C(c1cccc([N+](=O)[O-])c1)N1CCOCC1	none
COC(=O)[C@]12C[C@H](CC(=O)NCC34CC5CC(CC(C5)C3)C4)C(=O)N(CCC3=CCCCC3)C1=C[C@H](COCc1ccccc1)O[C@@H]2C	none (no result: GDH-TPI inh, FBA Mtb inh, RecA splice inh, BJeLR viability)
COc1cc2c(C#N)c(N3CCCCC3)nc(N)c2c(N)n1	none
COc1ccc(/C=C2\CCn3c2nc2cc(C(=O)O)ccc2c3=O)cc1O	GDH-TPI inh 51
CN(C)Cc1cc(CN(C)C)c(O)c(CCc2ccccc2)n1	none
O=C1N/C(=N\N=C\c2ccco2)SC1Cc1ccccc1[N+](=O)[O-] (centres undefined)	GDH-TPI inh 38
CCN(CC)Cc1c(O)ccc2c1O/C(=C\C=C\c1ccccc1)C2=O	BJeLR viability 93
CC(/C=N/NC(=O)c1cccs1)=C\c1ccccc1	GDH-TPI inh 32.3
O[C@@H](Cc1ccccc1)[C@@H](/C=C/c1ccccc1)N(Cc1ccccc1)Cc1ccccc1	none (no result: GDH-TPI inh, FBA Mtb inh, RecA splice inh, BJeLR viability)
COc1cc(/C=N/NC(=S)NCCN2CCOCC2)cc(OC)c1O	GDH-TPI inh 49.5
COc1ccc(/C=C/C(=O)Nc2ccccc2C(=O)O)cc1OC	GDH-TPI inh 47
N#CC1=C(N)Oc2n[nH]c(-c3ccc(F)cc3)c2C1c1ccncc1 (centres undefined)	RecA splice inh 62
COc1ccc(S(=O)(=O)c2c(N)n(Cc3ccco3)c3nc4ccccc4nc23)cc1	FBA Mtb inh 51
CCN(C(=O)CSc1nnc(-c2cccnc2)n1Cc1ccco1)c1ccccc1	none (no result: GDH-TPI inh, FBA Mtb inh, RecA splice inh, BJeLR viability)
Cc1cc(O)c(NC(=S)NC(=O)c2ccc(-c3ccc(Cl)cc3)o2)cc1C	GDH-TPI inh 37
COCCCNC(=O)Cc1c(C)c2cc3c(cc2oc1=O)OC(C)(C)CC3	FBA Mtb inh 192
Cc1ccc(-n2c(SCC(=O)Nc3ccc(Oc4ccccc4)cc3)nnc2-c2ccco2)cc1	none (no result: GDH-TPI inh, FBA Mtb inh, RecA splice inh, BJeLR viability)
COC(=O)[C@H](CC(C)C)N(CCCc1cn(Cc2ccc(C)cc2)nn1)S(=O)(=O)c1ccc(F)cc1Br	none (no result: GDH-TPI inh, FBA Mtb inh, RecA splice inh, BJeLR viability)
CC(=NNC(=O)c1ccncc1)c1ccccc1Cl	none (no result: RecA splice inh, BJeLR viability)
CN1CCN(c2ccc3c(c2)Oc2ccccc2CN(Cc2cn(Cc4ccc(F)cc4)nn2)S3(=O)=O)CC1	none (no result: GDH-TPI inh, FBA Mtb inh, RecA splice inh, BJeLR viability)
CC1CN(c2oc(Cc3cccc4ccccc34)nc2C#N)CC(C)O1 (centres undefined)	none
O=C1CCCC2=C1C1(CCCC1)N=C(Nc1nc3cc(Br)ccc3o1)N2	none (no result: GDH-TPI inh, FBA Mtb inh, RecA splice inh, BJeLR viability)
COC(=O)c1c(NC(=O)/C=C/C(=O)O)sc(C)c1-c1ccc(C)cc1	RecA splice inh 43
CCCc1[nH]nc2c1C(c1ccc(OC)c(Cn3nnc4ccccc43)c1)C(C#N)=C(N)O2 (centres undefined)	RecA splice inh 70 (no result: PrPC TRFRET)
COc1ccccc1C=NNC(=O)NN=Cc1ccccc1OC	GDH-TPI inh 31.5 (no result: RecA splice inh, BJeLR viability)
COC(=O)[C@]12C[C@H](CC(=O)NCc3ccccc3)C(=O)N(CCc3ccc(OC)c(OC)c3)C1=C[C@H](C1CCCC1)O[C@@H]2C	none (no result: GDH-TPI inh, FBA Mtb inh, RecA splice inh, BJeLR viability)
CCCC(=O)Nc1ccc2nn(-c3ccc(OC)cc3)nc2c1	FBA Mtb inh active
CN(Cc1ccccc1)C(=O)OCc1cn(Cc2cc(F)ccc2F)nn1	none (no result: GDH-TPI inh, FBA Mtb inh, RecA splice inh, BJeLR viability)
O=C1NC(c2ccccc2)=C(c2nc3ccccc3s2)C(c2ccccc2)N1 (centres undefined)	GDH-TPI inh 34
COc1cccc(NC(=O)Nc2nc3ncccn3c2-c2ccc(F)c(F)c2)c1	none (no result: GDH-TPI inh, FBA Mtb inh, RecA splice inh, BJeLR viability)
Nc1[nH]c(=O)[nH]c(=O)c1N=Cc1ccccc1	FBA Mtb inh 43 (no result: RecA splice inh, BJeLR viability, PrPC TRFRET)
O=C(NCc1ccco1)c1ccccc1NS(=O)(=O)c1cccs1	none
O=C(OC12CCCN(C1)/C(=C/c1ccncc1)C2)C1CCCCC1 (centres undefined)	none (no result: GDH-TPI inh, FBA Mtb inh, RecA splice inh, BJeLR viability)
